# Measurements from PubChem BioAssay (Tox21).
# Records with an inconclusive call do not appear. Entries that show only a call come without a potency. The source made the active and inactive calls. Unless noted, the call rests on the fitted dose curve; in most records, active means well fitted curve in the direction sought with a large enough effect in the repeat runs; inconclusive means weak or mixed curves; inactive means no such curve, though single readings can be large; an effect the other way counts as inactive or inconclusive.
# How the values were obtained:
# [1] = qHTS assay to identify aromatase inhibitors - cell viability counter screen (AID 743084);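 further: cells stimulated with testosterone during compound exposure; nearly all actives have a fitted effect of over 55% in size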
# [2] = biological target: Aryl hydrocarbon receptor (Homo sapiens) (UniProt P35869); assay: qHTS assay to identify small molecule that activate the aryl hydrocarbon receptor (AhR) signaling pathway (AID 743085); further: nearly all actives have a fitted effect of over 15% in size; further: potency means the concentration at half of the fitted maximal effect;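 on activation: HG2L7.5c1 human HepG2 liver cells with stably integrated DRE-driven firefly reporter; series mostly up to about 70 µM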
# Method in brief: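 Reporter assay in engineered HepG2 line HG2L7.5c1, whose plasmid carries twenty dioxin responsive elements upstream of firefly luciferase. Treatment lasted 24 h at 37C; ONE-Glo luminescence gauged induction.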
# [3] = qHTS assay to identify small molecule that activate the aryl hydrocarbon receptor (AhR) signaling pathway - cell viability counter screen (AID 743086);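 further: HepG2 liver cells carrying the AhR DRE luciferase reporter; series mostly up to about 70 µM; nearly all actives have a fitted effect of over 45% in size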
# Method in brief: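 HepG2-AhR-luc (HG2L7.5c1) cells, 4000/well, were preincubated 5 h at 37C, exposed to compound in qHTS format for 24 hr at 37C, then given CellTiter-Fluor for 30 min; viability was read as fluorescence in the reporter wells.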
# [4] = biological target: Peroxisome proliferator-activated receptor gamma (Homo sapiens) (UniProt P37231); assay: qHTS assay to identify small molecule agonists of the peroxisome proliferator-activated receptor gamma (PPARg) signaling pathway (AID 743094; active means well fitted activation curve with a large enough effect in the signal ratio in the repeat runs, not every such curve was filed as active; the % refers to the signal ratio)
# Method in brief: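 HEK293H PPARg-bla cells, 5 h settle at 37C/5% CO2; compound (DMSO) 17 h, 37C; B/G FRET substrate 1 h RT; fluorescence intensity read-out. qHTS format.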
# [5] = biological target: Peroxisome proliferator-activated receptor gamma (Homo sapiens) (UniProt P37231); assay: qHTS assay to identify small molecule antagonists of the peroxisome proliferator-activated receptor gamma (PPARg) signaling pathway (AID 743191; calls by dose curve; further: series mostly up to about 63 µM; nearly all actives have a fitted effect of over 30% in size)
# Method in brief: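 GeneBLAzer PPARg UAS-bla HEK293H cells carrying a UAS-driven beta-lactamase reporter were plated at 3000 cells/well, preincubated 5 h at 37C, then given compound for 17 h at 37C; LiveBLAzer B/G FRET substrate was read after 1 h at room temperature.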
# [6] = qHTS assay to identify small molecule antagonists of the peroxisome proliferator-activated receptor gamma (PPARg) signaling pathway - cell viability counter screen (AID 743194); further: nearly all actives have a fitted effect of over 55% in size
# Method in brief: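 PPARg-UAS-bla HEK293H cells were plated, rested 5 h at 37 C, then treated with compounds plus rosiglitazone (50 nM final) for 17 h at 37 C; viability was then read by CellTiter-Glo luminescence after 30 min at room temperature.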
# [7] = qHTS assay for small molecule agonists of the antioxidant response element (ARE) signaling pathway (AID 743202; active means well fitted activation curve with a large enough effect in the signal ratio in the repeat runs, not every such curve was filed as active; the % refers to the signal ratio; further: potency means the concentration at half of the fitted maximal effect)
# Method in brief: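 Following a 16 h, 37 C exposure of reporter HepG2 cells (ARE-driven beta-lactamase, 2,000 cells/well) to compounds, FRET substrate was applied for 2 h at room temperature and fluorescence intensity recorded.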
# [8] = qHTS assay for small molecule agonists of the antioxidant response element (ARE) signaling pathway - cell viability counter screen (AID 743203; calls by dose curve; further: nearly all actives have a fitted effect of over 55% in size)
# Method in brief: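 Luminescence read-out (CellTiter-Glo, 30 min at room temperature) measured cell viability in the same wells as the ARE beta-lactamase reporter. HepG2 ARE-bla cells were treated with compounds for 16 hrs at 37C/5% CO2.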
# [9] = qHTS assay for small molecule activators of the heat shock response signaling pathway - cell viability counter screen (AID 743209); further: nearly all actives have a fitted effect of over 50% in size
# Method in brief: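 HSE-bla HeLa; 1500 cells/well; overnight 37 C, 5% CO2; compound 5 h 37 C; LiveBLAzer B/G substrate 2.5 h RT; CellTiter-Glo 30 min RT; luminescence.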
# [10] = qHTS assay for small molecule activators of the heat shock response signaling pathway (AID 743210; active means well fitted activation curve with a large enough effect in the signal ratio in the repeat runs, with a control signal flat, not every such curve was filed as active; the % refers to the signal ratio; further: series mostly up to about 63 µM)
# Method in brief: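 Heat shock element–beta-lactamase HeLa reporter cells; qHTS with compounds for 5 h at 37 C; detection by FRET substrate fluorescence after 2.5 h at RT.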
# [11] = qHTS assay to identify small molecule agonists of the peroxisome proliferator-activated receptor delta (PPARd) signaling pathway - cell viability counter screen (AID 743211); further: nearly all actives have a fitted effect of over 55% in size
# Method in brief: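 Multiplexed format: after the 2 h room-temperature LiveBLAzer B/G FRET step, CellTiter-Glo was added to the same wells. Luminescence after 30 min gave cell viability; compound exposure was 17 h at 37C.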
# [12] = qHTS assay to identify small molecule antagonists of the peroxisome proliferator-activated receptor delta (PPARd) signaling pathway - cell viability counter screen (AID 743213); further: nearly all actives have a fitted effect of over 50% in size
# Method in brief: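 PPARd-bla HEK293H cells (3000/well) got compound plus 300 nM L165041 agonist for 17 h at 37 C. Viability in the same wells came from CellTiter-Glo luminescence after 30 min at room temperature.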
# [13] = qHTS assay to identify small molecule agonists of the farnesoid-X-receptor (FXR) signaling pathway - cell viability counter screen (AID 743218); further: nearly all actives have a fitted effect of over 45% in size
# Method in brief: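 Luminescence from CellTiter-Glo, read after 30 min at RT, reports viability of GeneBLAzer FXR-UAS-bla HEK 293T cells treated 16 h with compounds in the wells used for the beta-lactamase reporter.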
# [14] = qHTS assay to identify small molecule antagonists of the farnesoid-X-receptor (FXR) signaling pathway - cell viability counter screen (AID 743221; active means well fitted cell-killing curve with a large enough effect in the repeat runs, not every such curve was filed as active; further: nearly all actives have a fitted effect of over 50% in size)
# Method in brief: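 CellTiter-Glo, 30 min RT, luminescence; same wells as the LiveBLAzer FRET read. Cells: FXR-UAS-bla HEK 293T. Treatment: compound with chenodeoxycholic acid 50 uM final, 16 h at 37 C.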
# [15] = biological target: Peroxisome proliferator-activated receptor delta (Homo sapiens) (UniProt Q03181); assay: qHTS assay to identify small molecule agonists of the peroxisome proliferator-activated receptor delta (PPARd) signaling pathway (AID 743212; calls by dose curve)
# Method in brief: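 Beta-lactamase reporter read by fluorescence (LiveBLAzer B/G FRET, 2 h, room temperature). Test agents, in DMSO, incubated at 37 C with PPARd-bla HEK293H cells.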
# [16] = biological target: Peroxisome proliferator-activated receptor delta (Homo sapiens) (UniProt Q03181); assay: qHTS assay to identify small molecule antagonists of the peroxisome proliferator-activated receptor delta (PPARd) signaling pathway (AID 743215; active means well fitted inhibition curve with a large enough effect in the signal ratio in the repeat runs, not every such curve was filed as active; the % refers to the signal ratio;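 further: cells stimulated with agonist L165041 at 300 nM final during compound exposure; series mostly up to about 62 µM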)
# Method in brief: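 HEK293H GeneBLAzer PPARd UAS-bla reporter cells; cpd + L165041 300 nM final, 17 h 37 C; LiveBLAzer B/G FRET substrate 2 h RT; fluorescence intensity read-out. Antagonist mode.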
# [17] = biological target: Vitamin D3 receptor (Homo sapiens) (UniProt P11473); assay: qHTS assay to identify small molecule agonists of the vitamin D receptor (VDR) signaling pathway (AID 743222; calls by dose curve)
# Method in brief: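 Beta-lactamase reporter readout (LiveBLAzer B/G FRET, 2 h RT) in VDR-bla cells after 16 h compound treatment at 37C, 5% CO2; cells pre-incubated 4 h before pin transfer of DMSO solutions.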
# [18] = biological target: Bile acid receptor (Homo sapiens) (UniProt Q96RI1); assay: qHTS assay to identify small molecule antagonists of the farnesoid-X-receptor (FXR) signaling pathway (AID 743217; active means well fitted inhibition curve with a large enough effect in the signal ratio in the repeat runs, not every such curve was filed as active; the % refers to the signal ratio)
# Method in brief: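 Read-out: beta-lactamase FRET fluorescence (LiveBLAzer B/G substrate, 2 h, room temperature) in GeneBLAzer FXR-UAS-bla HEK 293T cells. Compounds were co-dosed with 50 uM chenodeoxycholic acid (final) and incubated 16 h at 37 °C.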
# [19] = biological target: Bile acid receptor (Homo sapiens) (UniProt Q96RI1); assay: qHTS assay to identify small molecule agonists of the farnesoid-X-receptor (FXR) signaling pathway (AID 743220; active means well fitted activation curve with a large enough effect in the signal ratio in the repeat runs, not every such curve was filed as active; the % refers to the signal ratio)
# Method in brief: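 FXR-UAS-bla HEK 293T cells carrying a UAS-driven beta-lactamase reporter were plated for 5 h at 37C/5% CO2, then exposed to DMSO-dissolved Tox21 10K compounds for 16 h at 37C. A LiveBLAzer B/G FRET substrate was loaded for 2 h at room temperature before fluorescence reading.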
# [20] = biological target: Vitamin D3 receptor (Homo sapiens) (UniProt P11473); assay: qHTS assay to identify small molecule antagonists of the vitamin D receptor (VDR) signaling pathway (AID 743223; active means well fitted inhibition curve with a large enough effect in the signal ratio in the repeat runs, not every such curve was filed as active; the % refers to the signal ratio)
# Method in brief: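 After VDR-bla cells are plated and left 4 h at 37C, DMSO-dissolved compounds and 3 nM (final) calcitriol agonist are added. Incubation continues 16 h at 37C; FRET beta-lactamase substrate then develops 2 h at room temperature.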
# Chain of Vitamin D3 receptor (Homo sapiens) (P11473 whole entry, looked up): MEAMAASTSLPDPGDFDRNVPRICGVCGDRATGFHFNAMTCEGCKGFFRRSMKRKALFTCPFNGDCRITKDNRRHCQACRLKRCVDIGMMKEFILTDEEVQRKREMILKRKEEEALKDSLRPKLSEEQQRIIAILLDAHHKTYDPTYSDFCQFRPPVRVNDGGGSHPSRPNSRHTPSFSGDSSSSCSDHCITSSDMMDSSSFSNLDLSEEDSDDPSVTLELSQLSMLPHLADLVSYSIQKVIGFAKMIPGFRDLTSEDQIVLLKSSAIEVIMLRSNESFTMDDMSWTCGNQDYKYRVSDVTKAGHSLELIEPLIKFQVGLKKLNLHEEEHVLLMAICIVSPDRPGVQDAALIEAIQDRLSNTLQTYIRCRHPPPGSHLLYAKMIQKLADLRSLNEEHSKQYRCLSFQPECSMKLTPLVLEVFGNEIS
# Chain of Bile acid receptor (Homo sapiens) (Q96RI1 whole entry, looked up): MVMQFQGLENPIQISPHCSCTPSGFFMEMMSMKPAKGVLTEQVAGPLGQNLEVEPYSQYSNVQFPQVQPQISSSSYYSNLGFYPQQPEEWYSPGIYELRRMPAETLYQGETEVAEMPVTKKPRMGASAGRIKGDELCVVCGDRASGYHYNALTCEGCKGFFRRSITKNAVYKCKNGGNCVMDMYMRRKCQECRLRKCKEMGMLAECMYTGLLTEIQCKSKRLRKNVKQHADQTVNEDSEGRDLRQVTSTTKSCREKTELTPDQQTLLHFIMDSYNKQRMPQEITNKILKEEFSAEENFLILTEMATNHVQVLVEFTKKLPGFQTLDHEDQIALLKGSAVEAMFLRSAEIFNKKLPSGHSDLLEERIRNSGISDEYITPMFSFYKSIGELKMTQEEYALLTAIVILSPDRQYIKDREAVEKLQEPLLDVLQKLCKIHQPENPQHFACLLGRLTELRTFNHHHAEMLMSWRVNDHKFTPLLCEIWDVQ
# Chain of Peroxisome proliferator-activated receptor gamma (Homo sapiens) (P37231 whole entry, looked up): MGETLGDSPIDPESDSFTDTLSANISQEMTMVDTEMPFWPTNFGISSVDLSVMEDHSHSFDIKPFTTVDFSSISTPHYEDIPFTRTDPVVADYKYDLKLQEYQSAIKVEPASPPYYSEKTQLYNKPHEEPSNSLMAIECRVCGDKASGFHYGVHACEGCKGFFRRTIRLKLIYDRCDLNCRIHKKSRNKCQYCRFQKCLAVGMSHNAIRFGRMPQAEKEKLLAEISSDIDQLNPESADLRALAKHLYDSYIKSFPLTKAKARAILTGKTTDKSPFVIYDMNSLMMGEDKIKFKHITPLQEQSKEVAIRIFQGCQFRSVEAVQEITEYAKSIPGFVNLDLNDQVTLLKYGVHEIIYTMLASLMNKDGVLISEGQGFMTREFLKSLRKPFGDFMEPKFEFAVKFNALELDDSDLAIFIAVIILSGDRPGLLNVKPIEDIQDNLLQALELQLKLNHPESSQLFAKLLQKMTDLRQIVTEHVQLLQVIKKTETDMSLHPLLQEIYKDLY
# Chain of Aryl hydrocarbon receptor (Homo sapiens) (P35869 whole entry, looked up): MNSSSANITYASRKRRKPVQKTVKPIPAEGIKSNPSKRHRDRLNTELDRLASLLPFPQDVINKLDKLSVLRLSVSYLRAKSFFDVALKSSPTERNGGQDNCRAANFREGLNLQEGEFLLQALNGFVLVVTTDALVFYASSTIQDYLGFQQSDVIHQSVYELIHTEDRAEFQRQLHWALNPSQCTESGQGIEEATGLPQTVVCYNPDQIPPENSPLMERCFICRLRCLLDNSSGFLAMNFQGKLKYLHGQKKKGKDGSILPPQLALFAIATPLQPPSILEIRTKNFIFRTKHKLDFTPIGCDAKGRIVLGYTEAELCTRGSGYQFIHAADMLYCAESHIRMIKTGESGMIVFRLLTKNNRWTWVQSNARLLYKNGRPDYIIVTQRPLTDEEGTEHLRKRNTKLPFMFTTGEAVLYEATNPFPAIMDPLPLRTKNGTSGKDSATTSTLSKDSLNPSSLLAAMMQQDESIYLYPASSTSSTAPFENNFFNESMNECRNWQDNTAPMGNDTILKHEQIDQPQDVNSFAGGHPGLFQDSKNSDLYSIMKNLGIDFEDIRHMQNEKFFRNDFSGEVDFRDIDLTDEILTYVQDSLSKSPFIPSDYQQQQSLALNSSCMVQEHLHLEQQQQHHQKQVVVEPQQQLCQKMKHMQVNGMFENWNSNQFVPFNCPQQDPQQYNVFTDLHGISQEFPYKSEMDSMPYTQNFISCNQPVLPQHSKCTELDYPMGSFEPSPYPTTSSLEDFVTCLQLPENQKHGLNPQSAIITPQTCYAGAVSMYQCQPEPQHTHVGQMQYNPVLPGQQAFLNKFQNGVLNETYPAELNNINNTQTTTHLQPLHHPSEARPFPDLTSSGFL
# Chain of Peroxisome proliferator-activated receptor delta (Homo sapiens) (Q03181 whole entry, looked up): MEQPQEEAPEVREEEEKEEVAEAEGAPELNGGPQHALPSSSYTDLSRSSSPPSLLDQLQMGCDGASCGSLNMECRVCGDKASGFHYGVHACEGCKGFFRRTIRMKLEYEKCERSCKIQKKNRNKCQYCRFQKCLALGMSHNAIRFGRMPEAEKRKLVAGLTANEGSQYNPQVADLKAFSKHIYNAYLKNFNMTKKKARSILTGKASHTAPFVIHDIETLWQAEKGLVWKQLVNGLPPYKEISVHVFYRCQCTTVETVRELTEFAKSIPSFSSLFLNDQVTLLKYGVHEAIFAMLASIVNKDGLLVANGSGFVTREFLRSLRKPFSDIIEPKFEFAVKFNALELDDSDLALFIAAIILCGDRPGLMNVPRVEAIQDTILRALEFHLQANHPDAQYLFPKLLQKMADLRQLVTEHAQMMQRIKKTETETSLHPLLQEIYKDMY
Structure (SMILES),Potency [1],Potency [2],outcome [3],Potency [4],Potency [5],Potency [6],Potency [7],Potency [8],outcome [9],Potency [10],Potency [11],Potency [12],Potency [13],outcome [14],outcome [15],outcome [16],outcome [17],outcome [18],outcome [19],outcome [20]
CCCCC1CCC(=O)O1 (stereo not given),inactive,inactive,inactive,inactive,inactive,inactive,inactive,inactive,inactive,inactive,inactive,inactive,inactive,inactive,,,,,,
CO[C@@]1(NC(=O)CSCC#N)C(=O)N2C(C(=O)O)=C(CSc3nnnn3C)CS[C@@H]21,inactive,inactive,inactive,inactive,inactive,inactive,inactive,inactive,inactive,inactive,inactive,,inactive,inactive,inactive,inactive,inactive,,,
CCCCCCCCCC/C=C/C#N,inactive,inactive,inactive,inactive,inactive,inactive,,inactive,inactive,,inactive,inactive,inactive,,inactive,inactive,inactive,inactive,inactive,
C=CC1CO1 (stereo not given),inactive,inactive,inactive,inactive,inactive,inactive,inactive,inactive,inactive,inactive,inactive,,inactive,,,,inactive,,,
CCN(CC)CC1CCCCN1CC(=O)N1c2ccccc2C(=O)Nc2cccnc21 (stereo not given),inactive,inactive,inactive,inactive,inactive,inactive,inactive,inactive,inactive,,inactive,inactive,inactive,inactive,,inactive,,inactive,inactive,inactive
NC/C=C/C(=O)O,inactive,inactive,inactive,inactive,inactive,inactive,,inactive,inactive,inactive,inactive,inactive,inactive,,inactive,inactive,inactive,,,
CC(C)O,inactive,inactive,inactive,inactive,inactive,inactive,inactive,inactive,,,,,inactive,inactive,,,,inactive,inactive,inactive
CCCN(CCC)C(=O)C(CCC(=O)O)NC(=O)c1ccccc1 (stereo not given),inactive,inactive,inactive,inactive,inactive,,inactive,inactive,inactive,inactive,inactive,inactive,inactive,inactive,inactive,inactive,inactive,,,
CCc1nnc(NS(=O)(=O)c2ccc(N)cc2)s1,inactive,inactive,inactive,inactive,inactive,inactive,inactive,inactive,inactive,inactive,inactive,,inactive,inactive,,,inactive,inactive,inactive,inactive
CC(C)C(=O)OC/C=C/c1ccccc1,inactive,inactive,inactive,inactive,inactive,inactive,inactive,inactive,inactive,inactive,inactive,,inactive,inactive,inactive,inactive,inactive,inactive,inactive,inactive
CCOC(=O)C1CC(=O)C(=C(O)C2CC2)C(=O)C1 (stereo not given),inactive,inactive,inactive,inactive,inactive,inactive,,inactive,inactive,inactive,inactive,inactive,inactive,inactive,inactive,inactive,inactive,inactive,inactive,inactive
COc1cc(N)c(Cl)cc1C(=O)NC1CCN(Cc2ccccc2)CC1,inactive,inactive,inactive,inactive,inactive,,inactive,inactive,inactive,inactive,inactive,inactive,inactive,inactive,inactive,inactive,,inactive,inactive,inactive
Cc1ccc([N+](=O)[O-])cc1Cl,inactive,inactive,inactive,inactive,inactive,inactive,,inactive,inactive,inactive,inactive,inactive,inactive,,inactive,inactive,inactive,inactive,inactive,inactive
CC(C)c1ccccc1,inactive,inactive,inactive,inactive,inactive,inactive,inactive,inactive,,,,,inactive,inactive,,,,inactive,inactive,inactive
O=C(O)C(=O)Cc1c[nH]c2ccccc12,inactive,6.11 µM (active),inactive,inactive,inactive,inactive,27.3 µM (active),inactive,inactive,inactive,,inactive,inactive,,,inactive,inactive,,,
CC1=CC(=O)CC(C)(C)C1=O,inactive,inactive,inactive,inactive,inactive,inactive,,inactive,inactive,inactive,inactive,inactive,inactive,,inactive,inactive,inactive,,,inactive
Nc1cccc(S(=O)(=O)O)c1,inactive,inactive,inactive,inactive,inactive,inactive,inactive,inactive,inactive,inactive,inactive,,inactive,inactive,inactive,inactive,inactive,,,
